# Assay outcomes from PubChem.
# USP1 inh = inhibitors of human USP1/UAF1 deubiquitinase; O94782; recombinant USP1/UAF1, Ub-Rhodamine cleavage fluorescence; Potency, µM (top dose mostly 57.1 µM), for the others: at the highest dose activity change, negative = inhibition, actives largely listed as inhibitors; 0.23% of 390,000 active; further: on the % scale 0 is the no-effect control and ±100 the full control effect; nearly all actives have a fitted effect of over 60% in size
# Target sequence (O94782 whole entry, looked up): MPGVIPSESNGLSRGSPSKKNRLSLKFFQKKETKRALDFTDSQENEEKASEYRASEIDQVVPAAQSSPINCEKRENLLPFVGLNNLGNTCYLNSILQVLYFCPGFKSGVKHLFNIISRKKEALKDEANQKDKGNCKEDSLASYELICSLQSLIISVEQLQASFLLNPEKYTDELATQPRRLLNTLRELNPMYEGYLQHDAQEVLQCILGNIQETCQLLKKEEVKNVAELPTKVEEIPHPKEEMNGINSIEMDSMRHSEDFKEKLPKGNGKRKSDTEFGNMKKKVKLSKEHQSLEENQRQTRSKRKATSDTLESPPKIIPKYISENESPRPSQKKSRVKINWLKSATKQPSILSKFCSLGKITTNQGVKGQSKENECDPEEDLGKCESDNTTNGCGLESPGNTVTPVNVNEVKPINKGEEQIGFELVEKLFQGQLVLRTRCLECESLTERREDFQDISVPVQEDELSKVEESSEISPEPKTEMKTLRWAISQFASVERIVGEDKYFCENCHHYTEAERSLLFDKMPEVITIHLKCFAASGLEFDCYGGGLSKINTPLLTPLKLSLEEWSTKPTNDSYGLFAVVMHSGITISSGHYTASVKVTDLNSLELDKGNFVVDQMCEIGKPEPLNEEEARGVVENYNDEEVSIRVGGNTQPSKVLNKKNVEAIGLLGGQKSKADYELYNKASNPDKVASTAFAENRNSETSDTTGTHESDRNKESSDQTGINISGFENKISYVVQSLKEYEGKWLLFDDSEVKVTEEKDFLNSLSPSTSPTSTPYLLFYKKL
#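 1 nM enzyme complex + cpd, 15 min RT; start with Ub-Rho 150nM final; kinetic fluorescence ex 480/em 540, 6 reads q60 s. Buffer 50mM HEPES pH 7.8, 0.5mM EDTA, 0.1 mg/ml BSA, 1mM TCEP, 0.01% Tween-20.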
# EPAC2 antagonist = antagonists of human EPAC2. Q8WZA2. EPAC2 GEF exchange of Rap1B-BODIPY-GDP, fluorescence. Potency, µM (series often up to 114 µM), inactives show at the highest dose activity, negative = inhibition, usual class: inhibitors. 0.18% of 360,000 active. AID 720708; further: on the % scale 0 is the no-effect control and ±100 the full control effect; nearly all actives have a fitted effect of over 45% in size
# EPAC1 antagonist = EPAC1 (human) antagonism; EPAC1 GEF assay, Rap1b-BODIPY-GDP exchange fluorescence; Potency, µM (titrated, usually from 115 µM), for the others: at the top dose activity change, negative = inhibition, most hits filed as inhibitors; 0.14% of 360,000 active;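 further: plate controls were vehicle for no effect and positive control for full effect; nearly all actives have a fitted effect of over 50% in size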
# BRCA1 expr act = activators of BRCA1 expression; AID 624202; Potency, µM (top dose mostly 46.1 µM), inactives show at the highest dose activation, hits mostly activators; MCF7-BRCA1-FFLuc reporter, luminescence, 48 h; response scale: scaled: vehicle 0%, 10 µM genistein 100%; 1.1% of 380,000 active; further: nearly all actives have a fitted effect of over 80% in size
#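 Luminescence from a BRCA1-driven firefly luciferase in MCF7 cells was the read-out, taken 15 min after substrate addition following 48 h compound exposure at 37 °C. Data were normalized to a 10 microM genistein control and DMSO vehicle.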
# EPAC2 ag = EPAC2 (human) agonism; Q8WZA2; EPAC2 activation, biochemical qHTS; response scale: 100% = 6.5 mM cAMP response; Potency, µM (titrated, usually from 154 µM), inactives show at the top dose activation, usual class: activators; 0.079% of 360,000 active; AID 720711; further: nearly all actives have a fitted effect of over 50% in size
#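 EPAC2 (100 nM) mixed with Rap1B loaded with BODIPY-GDP (250 nM) plus 50 uM unlabeled GDP; compounds pinned in, 5 min RT, then read every 5 min for 30 min (ex 480, em 540 nm). Normalized to cAMP control.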
# EPAC1 ag = EPAC1 (human) agonism. EPAC1 agonist qHTS, biochemical assay; response scale: 100% = response to 6.5 mM cAMP. Potency, µM (top dose mostly 154 µM), for the others: top-dose activation, most hits filed as activators. 0.073% of 360,000 active. AID 720707; further: nearly all actives have a fitted effect of over 60% in size
#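 Normalized to 6.5 mM cAMP, activity reflects EPAC1-catalysed release of BODIPY-GDP from Rap1B, followed kinetically over 30 min at 480 nm excitation, 540 nm emission. Reaction contained 100 nM EPAC1, 250 nM Rap1B-BODIPY-GDP, 50 uM GDP.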
# * hit, by the source's call; ? = inconclusive; / = not tested or not shown. In the library only some 1.4% were active in any assay of this set; here they are far more common. The call rests on the fitted dose curve; in most records, active means well fitted curve in the direction sought with a large enough effect; inconclusive means small, poorly fitted or top-dose-only effect, or another doubt; inactive means no such curve, though single readings can be large; an effect the other way counts as inactive or inconclusive. Potency means the concentration at half of the fitted maximal effect.
SMILES,USP1 inh,EPAC2 antagonist,EPAC1 antagonist,BRCA1 expr act,EPAC2 ag,EPAC1 ag
Cc1nc(CC(=O)N/N=C/c2ccc(OCC(=O)O)cc2)cs1,-12%,2%,13%,-3%,-3%,-10%
NC(=O)C1CCN(c2nc(-c3ccc4ccccc4c3)cs2)CC1,/,2%,-5%,13µM*,7%,-9%
Cc1ccc(NC(=O)C2CCCN(c3cnccn3)C2)cc1Cl (stereo not given),-9%,/,/,/,/,/
Cc1ccc(N/N=C(\C#N)C(=N)N2CCCCCC2)cc1,-25%,-4%,8%,6%,1%,-1%
CCOC(=O)c1oc2nc3c(cc2c1N)CCCC3,-22%,10%,-22%,?,-11%,0%
CC1(C)Cc2cccc(OCC(=O)OCC(=O)Nc3ccc(S(N)(=O)=O)cc3)c2O1,-30%,4%,3%,-1%,10%,1%
CC1=NN(c2ccccc2)C(=O)/C1=C/c1ccc(Cl)cc1,-25%,18%,-16%,-11%,10%,-2%
O=C(Cc1ccccc1)N1CCc2ccccc21,-1%,-1%,1%,?,3%,8%
COc1cc(Br)cc(C(=O)N2CCc3ccccc32)c1OC,-23%,35µM*,3%,5%,11%,6%
Cc1ccc(NC2=CC(=O)C(=O)c3ccccc32)c(C)c1,32µM*,15%,-20%,-82%,1%,0%
Cc1noc(C)c1NC(=O)Nc1ccc2c(c1)C(=O)N([C@H](C)CO)C[C@H](C)[C@@H](CN(C)S(=O)(=O)c1ccc(Cl)cc1)OCCCC[C@@H](C)O2,-20%,-4%,-5%,-5%,5%,-10%
O=c1c(O)cccc2cc(O)c(O)c(O)c12,?,1%,13µM*,-56%,-3%,2%
N=c1ccn(CC(=O)c2ccc(-c3ccccc3)cc2)cc1,-3%,-2%,-4%,-58%,2%,15%
O=C(c1cc(-c2ccccc2O)on1)N1CCCCCC1,-3%,-11%,-2%,?,-1%,-5%
Cc1ccc(OCC(=O)NC(=S)Nc2ccccn2)c(Br)c1,-24%,18%,10%,11µM*,2%,-7%
COc1ccc(-c2cc(=O)oc3cc(OC(C)C(=O)O)ccc23)cc1 (stereo not given),-6%,1%,0%,2%,-3%,0%
COc1ccc(C(=O)Nc2ccc(NC(=O)c3cccs3)cc2)cc1OC,25µM*,/,/,/,/,/
O=C(O)/C=C\C(=O)Nc1ccccc1C#Cc1ccc(Br)cc1,2%,10µM*,-3%,-11%,9%,14%
CCOc1ccccc1Nc1nc2ccccc2nc1NS(=O)(=O)c1ccc(Cl)cc1,-13%,/,/,-3%,/,/
CN(CC(=O)Nc1ccc(Cl)c(C(F)(F)F)c1)C(=O)C1CC(=O)N(c2ccc3c(c2)OCCO3)C1 (stereo not given),-25%,4%,-15%,-6%,7%,2%
CCc1ccc([C@@H]2C[C@H]3[C@@H](CN2S(=O)(=O)c2ccc(C)cc2)C(=O)C[C@@H](c2ccc(C)cc2)N3S(=O)(=O)c2ccc(C)cc2)cc1,-14%,0%,-6%,0%,2%,4%
Oc1c(Br)cc(/C=N/Nc2nncc3ccccc23)cc1Br,?,-2%,2%,8.9µM*,-7%,5%
COCCCNC1=C(Cl)C(=O)c2ccccc2C1=O,?,-21%,-4%,-42%,2%,-2%
CC(C)Oc1ccc(Nc2ncnc3ccccc23)cc1,-2%,25%,-1%,2.5µM*,7%,-1%
O=C1/C(=C/C=C/c2ccccc2)Oc2c1ccc(O)c2CN1CCN(CCO)CC1,?,35%,31%,1%,?,?
SMILES,USP1 inh,EPAC2 antagonist,EPAC1 antagonist,BRCA1 expr act,EPAC2 ag,EPAC1 ag
Cc1ccc(-c2cnc(NCc3ccc(C(F)(F)F)cc3)n2C)cc1,-17%,/,/,-13%,/,/
COc1cc(Cl)ccc1OCc1cc(C(=O)N2CCN(C)CC2)no1,-11%,0%,14%,15%,1%,1%
NC(=O)c1cccnc1Nc1cccc([N+](=O)[O-])c1,-2%,1%,8%,1.8µM*,-1%,9%
NC(=O)NN=C(C1CC1)C1CC1,0%,-1%,2%,-9%,12%,3%
Cc1cc(Cl)nc2nc(Cl)ccc12,/,/,/,0%,/,/
CCSc1nc2c(cnn2-c2ccccc2)c(=O)n1N,-21%,3%,4%,5µM*,6%,8%
CC1CCCN(c2sc(S(C)(=O)=O)nc2S(=O)(=O)c2ccc(Cl)cc2)C1 (stereo not given),-16%,-20%,-20%,-29%,5%,6%
CC(=O)Nc1c(C(=O)Nc2ccccc2F)oc2ccccc12,-20%,/,/,9%,/,/
COC(=O)C[C@@H]1CC[C@@H](NS(=O)(=O)c2ccc(F)cc2)[C@@H](CO)O1,/,1%,-7%,/,7%,6%
Cc1ccc(Nc2ncnc3ccccc23)cc1,-1%,4%,-12%,5.6µM*,6%,13%
COc1ccc(Nc2nc3ccc(OC)cc3s2)cc1,-12%,-11%,-11%,7.9µM*,11%,14%
CCCCN(CCO)c1ncnc2sc(-c3ccccc3)cc12,-12%,?,?,-4%,12%,12%
COc1ccc2ccccc2c1/C=N/Nc1cccc(C(=O)O)c1,-21%,?,-20%,3.5µM*,3%,0%
CC(CC(=O)Nc1ccc(Cl)c(S(=O)(=O)N2CCOCC2)c1)c1ccccc1 (stereo not given),-16%,1%,-23%,-77%,1%,22µM*
COc1ccc(C(=O)Nc2nc3ccc(S(C)(=O)=O)cc3s2)cc1,-14%,4%,3%,25%,-7%,1%
O=C(CNC(=O)c1ccc(Cl)cc1)c1ccc(Cl)cc1,-16%,12%,1%,11µM*,10%,-7%
COC(=O)Cc1c(C)c2ccc(OC(=O)c3ccco3)cc2oc1=O,-16%,2%,-5%,-19%,6.3µM*,3%
CC(=O)N1CCc2cc(Br)cc(S(=O)(=O)N3CCN(c4cc(C)ccc4C)CC3)c21,-7%,/,/,/,/,/
